Results taken from the supplement of paper PMC8728848.
The sample as a whole holds a higher share of the strongest signals than the screen did.

What was measured:
Assay in all cases: glycan array binding signal (z-score within array); higher = stronger binding
Details in all cases: glycan notation: IUPAC condensed, linker removed
Gal3S(b1-3)GalNAc = molecular target: Gal3S(b1-3)GalNAc
Outline: (§1)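 Columns mapping to the same glycan were averaged after glycan names were converted to IUPAC-condensed notation. The data come from 3228 arrays in the Consortium for Functional Glycomics database, limited to those with an available protein sequence. Binding is reported as a within-array Z-score averaged across arrays of one protein sequence and across linkers.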

Gal3S(b1-4)GlcNAc6S = molecular target: Gal3S(b1-4)GlcNAc6S
Outline: as §1

Gal6S(b1-4)Glc = molecular target: Gal6S(b1-4)Glc
Outline: as §1

Gal6S(b1-4)GlcNAc = molecular target: Gal6S(b1-4)GlcNAc
Outline: as §1

[1] = molecular target: GalNAc(b1-3)Gal(a1-4)Gal(b1-4)GlcNAc(b1-3)Gal(b1-4)Glc
Outline: as §1

GalNAc(b1-3)GlcNAc = molecular target: GalNAc(b1-3)GlcNAc
Outline: as §1

GalNAc(b1-6)GalNAc = molecular target: GalNAc(b1-6)GalNAc
Outline: as §1

[2] = molecular target: Glc(a1-6)Glc(a1-6)Glc(a1-6)Glc
Outline: as §1

[3] = molecular target: GlcNAc(a1-4)Gal(b1-4)GlcNAc(b1-3)Gal(b1-4)[Fuc(a1-3)]GlcNAc(b1-3)Gal(b1-4)[Fuc(a1-3)]GlcNAc
Outline: as §1

[4] = molecular target: GlcNAc(a1-6)Gal(b1-4)GlcNAc
Outline: as §1

[5] = molecular target: GlcNAc(b1-3)Gal(b1-4)GlcNAc(b1-2)[GlcNAc(b1-3)Gal(b1-4)GlcNAc(b1-6)]Man(a1-6)[GlcNAc(b1-3)Gal(b1-4)GlcNAc(b1-2)Man(a1-3)]Man(b1-4)GlcNAc(b1-4)GlcNAc
Outline: as §1

[6] = molecular target: GlcNAc(b1-3)Gal(b1-4)GlcNAc(b1-3)Gal(b1-4)GlcNAc(b1-2)Man(a1-3)[GlcNAc(b1-3)Gal(b1-4)GlcNAc(b1-3)Gal(b1-4)GlcNAc(b1-2)Man(a1-6)]Man(b1-4)GlcNAc(b1-4)[Fuc(a1-6)]GlcNAc
Outline: as §1

[7] = molecular target: GlcNAc(b1-3)Gal(b1-4)GlcNAc(b1-3)Gal(b1-4)GlcNAc(b1-3)Gal(b1-4)GlcNAc(b1-3)Gal(b1-4)GlcNAc(b1-2)Man(a1-3)[GlcNAc(b1-3)Gal(b1-4)GlcNAc(b1-3)Gal(b1-4)GlcNAc(b1-3)Gal(b1-4)GlcNAc(b1-3)Gal(b1-4)GlcNAc(b1-2)Man(a1-6)]Man(b1-4)GlcNAc(b1-4)GlcNAc
Outline: as §1

GlcNAc(b1-3)Man = molecular target: GlcNAc(b1-3)Man
Outline: as §1

[8] = molecular target: Neu5Ac(a2-3)Gal(b1-3)GlcNAc(b1-2)[Neu5Ac(a2-3)Gal(b1-3)GlcNAc(b1-4)]Man(a1-6)[Neu5Ac(a2-3)Gal(b1-3)GlcNAc(b1-2)Man(a1-3)]Man(b1-4)GlcNAc(b1-4)GlcNAc
Outline: as §1

[9] = molecular target: Neu5Ac(a2-3)Gal(b1-4)GlcNAc(b1-6)[Neu5Ac(a2-3)Gal(b1-3)]GalNAc
Outline: as §1

[10] = molecular target: Neu5Ac(a2-3)Gal(b1-4)[Fuc(a1-3)]GlcNAc(b1-3)Gal(b1-4)GlcNAc
Outline: as §1

[11] = molecular target: Neu5Ac(a2-3)[GalNAc(b1-4)]Gal(b1-4)GlcNAc(b1-3)GalNAc
Outline: as §1

[12] = molecular target: Neu5Ac(a2-6)Gal(b1-4)GlcNAc(b1-2)Man(a1-3)[GlcNAc(b1-2)Man(b1-4)GlcNAc(b1-2)Man(a1-6)]Man(b1-4)GlcNAc(b1-4)GlcNAc
Outline: as §1

[13] = molecular target: Neu5Ac(a2-6)Gal(b1-4)GlcNAc(b1-2)Man(a1-3)[Man(a1-6)]Man(b1-4)GlcNAc(b1-4)GlcNAc
Outline: as §1

[14] = molecular target: Neu5Ac(a2-6)Gal(b1-4)GlcNAc(b1-2)Man(a1-3)[Neu5Ac(a2-6)Gal(b1-4)GlcNAc(b1-2)Man(a1-6)]Man(b1-4)GlcNAc(b1-4)GlcNAc
Outline: as §1

[15] = molecular target: Neu5Ac(a2-6)Gal(b1-4)GlcNAc(b1-3)Gal(b1-4)GlcNAc(b1-3)Gal(b1-4)GlcNAc(b1-2)Man(a1-3)[Neu5Ac(a2-6)Gal(b1-4)GlcNAc(b1-3)Gal(b1-4)GlcNAc(b1-3)Gal(b1-4)GlcNAc(b1-2)Man(a1-6)]GalNAc
Outline: as §1

[16] = molecular target: Neu5Ac(a2-6)Gal(b1-4)GlcNAc(b1-3)Gal(b1-4)GlcNAc(b1-3)GalNAc
Outline: as §1

Neu5Ac(a2-6)GalNAc = molecular target: Neu5Ac(a2-6)GalNAc
Outline: as §1

[17] = molecular target: Neu5Ac(a2-8)Neu5Gc(a2-3)Gal(b1-4)GlcNAc
Outline: as §1

[18] = molecular target: Neu5Gc(a2-3)Gal(b1-3)GlcNAc
Outline: as §1

[19] = molecular target: Neu5Gc(a2-8)Neu5Gc(a2-3)Gal(b1-4)GlcNAc
Outline: as §1

B1: CRT-1 (Homo sapiens), P27797 (protein)
chain: MLLSVPLLLGLLGLAVAEPAVYFKEQFLDGDGWTSRWIESKHKSDFGKFVLSSGKFYGDEEKDKGLQTSQDARFYALSASFEPFSNKGQTLVVQFTVKHEQNIDCGGGYVKLFPNSLDQTDMHGDSEYNIMFGPDICGPGTKKVHVIFNYKGKNVLINKDIRCKDDEFTHLYTLIVRPDNTYEVKIDNSQVESGSLEDDWDFLPPKKIKDPDASKPEDWDERAKIDDPTDSKPEDWDKPEHIPDPDAKKPEDWDEEMDGEWEPPVIQNPEYKGEWKPRQIDNPDYKGTWIHPEIDNPEYSPDPSIYAYDNFGVLGLDLWQVKSGTIFDNFLITNDEAYAEEFGNETWGVTKAAEKQMKDKQDEEQRLKEEEEDKKRKEEEEAEDKEDDEDKDEDEEDEEDKEEDEEEDVPGQAKDEL
**Q.** With B1 as the binder, how does the “glycan array binding signal (z-score)” value (Gal3S(b1-3)GalNAc) read?
**A.** -0.188

**Q.** And the “glycan array binding signal (z-score)” value (Gal3S(b1-4)GlcNAc6S)?
**A.** -0.498

**Q.** And the “glycan array binding signal (z-score)” value (Gal6S(b1-4)Glc)?
**A.** -0.297

**Q.** What about the “glycan array binding signal (z-score)” value (Gal6S(b1-4)GlcNAc) of the same binder?
**A.** -0.673

**Q.** And the “glycan array binding signal (z-score)” value [1]?
**A.** 0.488

**Q.** What about the “glycan array binding signal (z-score)” value (GalNAc(b1-3)GlcNAc) of the same binder?
**A.** 0.853

**Q.** And the “glycan array binding signal (z-score)” value (GalNAc(b1-6)GalNAc)?
**A.** 0.544

**Q.** What about the “glycan array binding signal (z-score)” value [2] of the same binder?
**A.** 0.137

**Q.** What about the “glycan array binding signal (z-score)” value [3] of the same binder?
**A.** 1.95

**Q.** And the “glycan array binding signal (z-score)” value [4]?
**A.** -0.513

**Q.** What about the “glycan array binding signal (z-score)” value [5] of the same binder?
**A.** 2.14

**Q.** And the “glycan array binding signal (z-score)” value [6]?
**A.** 1.91

**Q.** And the “glycan array binding signal (z-score)” value [7]?
**A.** 0.27

**Q.** What about the “glycan array binding signal (z-score)” value (GlcNAc(b1-3)Man) of the same binder?
**A.** 0.915

**Q.** What about the “glycan array binding signal (z-score)” value [8] of the same binder?
**A.** -0.396

**Q.** And the “glycan array binding signal (z-score)” value [9]?
**A.** -0.461

**Q.** What about the “glycan array binding signal (z-score)” value [10] of the same binder?
**A.** 0.745

**Q.** And the “glycan array binding signal (z-score)” value [11]?
**A.** -0.233

**Q.** What about the “glycan array binding signal (z-score)” value [12] of the same binder?
**A.** 12.5

**Q.** And the “glycan array binding signal (z-score)” value [13]?
**A.** 0.357

**Q.** And the “glycan array binding signal (z-score)” value [14]?
**A.** 2.53

**Q.** What about the “glycan array binding signal (z-score)” value [15] of the same binder?
**A.** 1.9

**Q.** What about the “glycan array binding signal (z-score)” value [16] of the same binder?
**A.** -1.62

**Q.** What about the “glycan array binding signal (z-score)” value (Neu5Ac(a2-6)GalNAc) of the same binder?
**A.** 0.869

**Q.** What about the “glycan array binding signal (z-score)” value [17] of the same binder?
**A.** -0.349

**Q.** What about the “glycan array binding signal (z-score)” value [18] of the same binder?
**A.** -0.645

**Q.** And the “glycan array binding signal (z-score)” value [19]?
**A.** -0.33
